# Source: PubChem BioAssay AID2563 (Broad Institute, 2010)
# The whole screen tested about 290,000 compounds, of which about 800 (0.28%) were called active.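 Rule for the calls: active = fall in fluorescence gain of 50% or more versus controls, with final raw signal at or below 3038400; inconclusive = same 50% fall but final raw signal above 3038400; inactive = fall in fluorescence gain under 50%.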 Many of the other results were omitted from the sample, so actives are more common in it than they were.
# Biological target: CAAX prenyl protease 2 (Saccharomyces cerevisiae (strain ATCC 204508 / S288c)) (UniProt Q03530)
# Test: blockers of Rce1 CaaX peptide cleavage – biochemical, fluorescence, cell-free homogeneous, primary screen (AID 2563)
# Conditions: yeast membranes, quenched prenylated peptide cleavage fluorescence
# Sequence of CAAX prenyl protease 2 (Saccharomyces cerevisiae (strain ATCC 204508 / S288c)) (Q03530 whole entry, looked up): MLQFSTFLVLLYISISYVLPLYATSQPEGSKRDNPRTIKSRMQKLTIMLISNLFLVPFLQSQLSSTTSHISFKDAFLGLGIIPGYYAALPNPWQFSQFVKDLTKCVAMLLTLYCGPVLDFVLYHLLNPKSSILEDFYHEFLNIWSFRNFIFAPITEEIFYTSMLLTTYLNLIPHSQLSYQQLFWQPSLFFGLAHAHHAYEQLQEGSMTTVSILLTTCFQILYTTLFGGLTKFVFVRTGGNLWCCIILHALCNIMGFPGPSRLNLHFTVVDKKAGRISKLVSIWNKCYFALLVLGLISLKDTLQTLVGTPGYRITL
row,SMILES,outcome
1,CC(C)CN(C(=O)COC(=O)c1ccc2ccccc2c1)c1c(N)n(Cc2ccccc2)c(=O)[nH]c1=O,inactive
2,COc1ccc(NS(=O)(=O)c2ccc(C)c(C(=O)NCC(c3cccs3)N3CCOCC3)c2)cc1 (configuration not stated),inactive
3,CC(=O)NN1C(=O)c2ccccc2NC1c1ccccc1 (configuration not stated),active
4,CCOC(=O)NN1C(=O)c2ccccc2NC1c1cccc(O)c1 (configuration not stated),inactive
5,CN(C)c1ccc(C2Nc3ccccc3C(=O)N2NS(=O)(=O)c2ccccc2)cc1 (configuration not stated),inactive
6,COCCn1c(SC(C)C(=O)NC2CC2)nnc1-c1cccc(C)c1 (configuration not stated),inactive
7,CC(C)(C)S(=O)(=O)c1ccccc1-c1noc(-c2ccccc2)c1C(N)=O,inactive
8,CCn1c(SC(C)C(=O)Nc2ccc(N3CCOCC3)cc2)nnc1-c1ccco1 (configuration not stated),inactive
9,Cc1ccc(C(=O)N/N=C/c2cccc3ccccc23)cn1,inactive
10,CCCCCN(C(=O)CCC(=O)OCC(=O)NC1CCC(C)CC1)c1c(N)n(CCCC)c(=O)[nH]c1=O (configuration not stated),inactive
11,COc1ccc(C)cc1S(=O)(=O)Nc1cc2c3c(c1)CCC(=O)N3CCC2,inactive
12,CCCc1cc(=O)[nH]c(SCC(=O)c2c(N)n(CC(C)C)c(=O)n(C)c2=O)n1,inactive
13,O=C(CN1C(=O)NC2(CCCC2)C1=O)OCCOc1ccc(F)cc1,inactive
14,CCN1CCN(c2ccc(S(=O)(=O)N3CCCCC3)cc2NC(=O)c2cccc(NC(C)=O)c2)CC1,inactive
15,Cc1onc(-c2ccccc2Cl)c1C(=O)N(Cc1ccc(N(C)C)cc1)C(C)C,inactive
16,CCc1noc(C)c1C(=O)Nc1nc2ccc(OC)cc2s1,inactive
17,COC(C[C@@H](O)C[C@@H](O)[C@H](C)OCc1ccccc1)OC,inactive
18,COC(C[C@@H](O)C[C@H](O)[C@H](C)OCc1ccccc1)OC,active
19,COC(C[C@H](O)CC(=O)[C@@H](C)OCc1ccccc1)OC,inactive
20,Cc1ccc2nnn(Cc3cccc(C(C)(C)C)c3O)c2c1,inactive
21,Cc1ccc2nc(NC(=O)CSc3nc(=O)n(CCCN(C)C)c4c3CCC4)sc2c1,inactive
22,O=C(NCC(=O)N1CCCC(C(F)(F)F)C1)c1ccccc1F (configuration not stated),inactive
23,Cc1nc(N2CCN(c3ccccn3)CC2)c2c(C)c(C(=O)Nc3ccc(F)c(Cl)c3)sc2n1,inactive
24,Cc1nc(N2CCN(c3ccccn3)CC2)c2c(C)c(C(=O)Nc3ccc(F)cc3)sc2n1,inactive
25,Cc1nc(N2CCOCC2)c2c(C)c(C(=O)Nc3ccc(C(F)(F)F)cc3)sc2n1,active
26,Cc1c(C)n2c(SCC(=O)N3CCCC3)nnc2[nH]c1=O,inactive

row,SMILES,outcome
1,Cc1cc(/C=N/n2cnnc2)c(C)n1-c1ccc2ncccc2c1,inactive
2,Cc1nn(C)cc1C(=O)c1ccccc1,inactive
3,Cc1cccc([C@@H]2[C@@H]3C(=O)N(Cc4ccccc4)C(=O)[C@@H]3[C@]3(Cc4ccc(Cl)cc4)C(=O)N(c4cccc(Cl)c4)C(=O)N23)c1,inactive
4,C=CCNC(=O)C1CC2c3ccccc3C1c1ccccc12 (configuration not stated),inactive
5,COc1ccc(S(=O)(=O)Nc2ccc3oc(C)c(C(C)=O)c3c2)cc1,inactive
6,CC(=O)c1c(C)oc2ccc(NS(=O)(=O)c3ccccc3)cc12,inactive
7,CC(=O)c1c(C)oc2ccc(NS(=O)(=O)c3ccc(C(=O)O)cc3)cc12,active
8,COc1ccccc1CNC(=O)COn1nnc2ccc(S(=O)(=O)N3CCOCC3)cc21,inactive
9,CCc1cccc(NC(=O)COC(=O)C2CCN(c3ccc(C(F)(F)F)cn3)CC2)c1,inactive
10,O=C(NCC(c1cccs1)N1CCOCC1)c1cc(Cl)ccc1[N+](=O)[O-] (configuration not stated),inactive
11,Cc1ccc(S(=O)(=O)N2CCC(C(=O)NCCC3=CCCCC3)CC2)cc1C,inactive
12,O=C(CCC(=O)c1cccs1)Nc1nc2ccccc2s1,inactive
13,CC12CCC(=O)N1C(C(=O)Nc1ccc(F)c(F)c1F)CS2 (configuration not stated),inactive
14,COc1cc2ccccc2cc1C(=O)N1CCOCC1,inactive
15,COc1ccc(S(=O)(=O)NCc2cccnc2)cc1NC(=O)c1ccc(C)cc1,inactive
16,COc1cccc(OCc2cc(/C=N/NC(=O)c3nc(Cl)c(Cl)c(N)c3Cl)ccc2OC)c1,inactive
17,COc1ccc(/C=N/NC(=O)c2ccccc2)cc1OS(=O)(=O)c1ccccc1,inactive
18,COc1ccc(/C=N/NC(=O)c2ccc(Cl)cc2)cc1COC(C)=O,active
19,CCOC(=O)N1CCN(C(=O)c2ccccc2SCC(=O)NCC2CCCCC2)CC1,inactive
20,COc1ccccc1C(CNC(=O)c1cccc(NS(=O)(=O)c2ccc(Br)cc2)c1)N(C)C (configuration not stated),inactive
21,CCOc1ccc(CCNC(=O)CN2C(=O)NC3(CCc4ccccc43)C2=O)cc1OCC (configuration not stated),inactive
22,COc1ccccc1NC(=O)C(C)OC(=O)c1ccc(-n2cnnn2)cc1 (configuration not stated),inactive
23,COc1ccc(C(=NN)c2ccc(OC)cc2)cc1,inactive
24,CCCCn1c(N)c(N(Cc2ccccc2OC)C(=O)COc2cc(C)ccc2Cl)c(=O)[nH]c1=O,inactive
25,COc1ccc(NC(=O)CN(C)C(=O)c2n[nH]c3ccccc23)cc1,inactive
26,CCN(CC)c1ccc(S(=O)(=O)N2CCCCC2)cc1NC(=O)C1=COCCO1,inactive

row,SMILES,outcome
1,CCCCn1c(N)c(N(CC(C)C)C(=O)c2cnc(C)cn2)c(=O)[nH]c1=O,inactive
2,Cc1cccc(N(Cc2ccccc2)C(=O)c2cc(S(=O)(=O)N3CCOCC3)ccc2F)c1,inactive
3,Cc1ccc(C)c(NC(=O)COC(=O)Cn2c(C)csc2=O)c1,inactive
4,COc1ccc(-c2ccc3nnc(SCC(=O)Nc4ccc(NC(C)=O)cc4)n3n2)cc1,inactive
5,COc1ccc(C2=NN(C(=O)c3cccnc3)C(c3ccccc3)C2)cc1 (configuration not stated),inactive
6,COc1ccc(C2CC(c3ccc([N+](=O)[O-])cc3)=NN2C(C)=O)cc1 (configuration not stated),inactive
7,COc1ccc(C2CC(c3ccccc3)=NN2C(=O)c2ccc(Cl)c([N+](=O)[O-])c2)cc1 (configuration not stated),active
8,COc1ccc(S(=O)(=O)NCC(c2ccco2)N2CCOCC2)cc1 (configuration not stated),inactive
9,CCn1cc(C(=O)NCCO)c(=O)c2cc(F)c(N3CCN(C)CC3)cc21,active
10,CCCCNC(=O)c1cn(CC)c2cc(N3CCN(C(=O)c4ccco4)CC3)c(F)cc2c1=O,inactive
11,CN1CCN(c2cc3c(cc2F)c(=O)c(C(=O)O)cn3CCF)CC1,inactive
12,COc1ccc(NC(=O)CSc2nnc(Cc3ccccc3)c(=O)n2N)cc1,inactive
13,Cc1cc(C)c(S(=O)(=O)NCC(c2ccc3c(c2)OCO3)N2CCOCC2)c(C)c1 (configuration not stated),inactive
14,COc1ccccc1N(C)S(=O)(=O)c1ccc(Cl)c(C(=O)Nc2ccncc2)c1,inactive
15,COCCNc1nc(N)c([N+](=O)[O-])c(NCCO)n1,inactive
16,COCCNc1nc(N)c([N+](=O)[O-])c(N2CCCCCC2)n1,active
17,Nc1nc(NCC(=O)O)nc(N2CCCCCC2)c1[N+](=O)[O-],inactive
18,O=C(NCC1(N2CCCCC2)CCCCC1)c1ccc(NS(=O)(=O)c2ccc(F)cc2)cc1,inactive
19,COc1ccc2oc(C(=O)N(CC(C)C)C3CCS(=O)(=O)C3)c(C)c2c1 (configuration not stated),inactive
20,COc1ccc(S(=O)(=O)N2CCCCCC2)cc1C(=O)N(C)Cc1cccc(OC)c1OC,inactive
21,Cc1noc(C)c1CSCC(=O)Nc1ccc(Br)cc1Cl,inactive
22,COC(C[C@@H]1O[C@@H]1C(=O)[C@@H](C)OCc1ccccc1)OC,active
23,COC(C/C=C/C(=O)[C@@H](C)OCc1ccccc1)OC,inactive
24,COC(C[C@@H]1O[C@@H]1C(=O)[C@H](C)OCc1ccccc1)OC,inactive
25,COc1ccc(/C=N/NC(=O)c2cc(-c3cccc(C)c3)nc3ccccc23)cc1O,inactive
26,CCOC(=O)C1CCN(C(=O)COC(=O)C2CCN(S(=O)(=O)c3ccc4c(c3)OCCO4)CC2)CC1,inactive

row,SMILES,outcome
1,O=C(c1cc(-c2ccc(Cl)s2)nc2ccccc12)N1CCOCC1,inactive
2,CN(C(=O)COC(=O)c1cc(-c2ccco2)nc2ccccc12)C1CCS(=O)(=O)C1 (configuration not stated),inactive
3,O=C(Nc1cccc(F)c1)c1cc(-c2ccco2)nc2ccccc12,inactive
4,Cc1cc(C)c2nc(-c3ccco3)cc(C(=O)O)c2c1,active
5,CC(C)C(=O)Nc1cccc(NC(=S)NC(=O)C(c2ccccc2)c2ccccc2)c1,active
6,CCCCC(=O)NNC(=S)NC(=O)C(c1ccccc1)c1ccccc1,inactive
7,CC(C)C(=O)NC(=S)Nc1ccccc1F,inactive
8,CS(=O)(=O)c1ccc(C(=O)OCC(=O)NNC(=O)COc2ccc(Cl)cc2)cc1,inactive
9,CCC(=O)c1ccc(OCC(=O)OCC(=O)NC2CCCCCC2)cc1,inactive
10,Cc1nc2ccccn2c(=O)c1NC(=O)c1cccs1,inactive
11,COc1ccccc1C(=O)Nc1ccccc1C(=O)Nc1ccccc1,inactive
12,COc1ccccc1C(=O)NNC(=O)c1ccc(NC(=O)c2ccccc2)cc1,active
13,COc1ccccc1C(=O)Nc1ccc(Nc2ccccc2)cc1,inactive
14,Cc1nc2ccccc2c(=O)n1-c1ccc(F)c(NC(=O)c2cccs2)c1,inactive
15,Cc1cc(C)c(S(=O)(=O)N2CCCC2CNC(=O)c2ccc3c(c2)OCO3)c(C)c1 (configuration not stated),inactive
16,COC(=O)N/N=C/c1c[n+]([O-])c2ccccc2[n+]1[O-],inactive
17,NS(=O)(=O)c1cc(C(=O)OCC(=O)NNC(=O)c2ccccc2)ccc1Cl,inactive
18,CCN(CC(=O)Nc1ccccc1C(F)(F)F)C(=O)CSCc1c(C)noc1C,inactive
19,COc1ccc2nc(N3CCN(C(=O)c4ccc([N+](=O)[O-])o4)CC3)sc2c1,inactive
20,CC(=O)c1ccc(S(=O)(=O)Nc2ccc(-c3ccc4nncn4n3)cc2)cc1,inactive
21,COC(=O)C1CCN(C(=O)NC2CC(=O)N(c3ccc4c(c3)OCCO4)C2)CC1 (configuration not stated),inactive
22,O=C(CN1CCN(c2ccccn2)CC1)Nc1ccc(Br)cc1,inactive
23,Cc1cc(Br)ccc1NC(=O)c1cnc(N2CCN(c3ccccn3)CC2)c2ccccc12,active
24,Cc1cc(Br)ccc1NC(=O)c1sc2ncn(CC(=O)N3CCN(c4ccccn4)CC3)c(=O)c2c1C,inactive
